{"source": "PubChem BioAssay (EPA / NIEHS)", "note": "Active and inactive are the calls of the source. Rule for the calls: active = hit-call score of the fitted dose curve at least 0.9, where 1 is the maximum; inactive = score below 0.9.", "data": [{"read-out": "Heat shock 70 kDa protein 1 (HSPA1A), gene 3303", "assay": "LTEA_HepaRG_HSPA1A: Life Technologies and Expression Analysis (LTEA) Assay for Heat shock 70 kDa protein 1 (HSPA1A) using HepaRG (AID 2283502)", "conditions": "mRNA level, 48 h; actives raise or lower the signal", "procedure": "LTEA_HepaRG is a cell based, multiplexed-readout assay that uses HepaRG, a human liver cell line, with measurements taken at 48 hours after chemical dosing on a 96-well plate.LTEA_HepaRG_HSPA1A is one of 102 assay component(s) measured in the LTEA HepaRG cell culture assay. It is a marker of Oxidative Stress.Data from the assay component LTEA_HepaRG_HSPA1A was analyzed into 1 endpoint. This assay endpoint, LTEA_HepaRG_HSPA1A, was analyzed with bidirectional fitting relative to DMSO as the negative control and baseline of activity. Using a type of inducible reporter, measures of mRNA induction for gain or loss-of-signal activity can be used to understand regulation of transcription factor activity. To generalize the intended target to other relatable targets, this assay endpoint is annotated to the dna binding intended target family, where the subfamily is heat shock protein.\nA total of 1060 chemcials from the ToxCast library were tested in eight-point concentration-response experiments. Cell culture and cytotoxicity assays were conducted at Thermo Fisher Scientific's Custom Services facility (Madison, WI). A single lot of human HepaRG cells (Thermo Fisher Scientific, Frederick, MD) was used for the cell culture experiments. 96-well format collagen type I coated plates of human HepaRG cells were prepared using established methods. Briefly, cryopreserved HepaRG cells were thawed, plated at a density of approximately 100,000 cells/well in HepaRG Thaw, Plate, and General Purpose media (HPRG770, Thermo Fisher Scientific), and incubated for 48 hours. 0.5% DMSO was selected as vehicle control to balance the requisite need of DMSO in HepaRG cultures to maintain differentiation (for example, baseline metabolism, proportions of hepatocytes vs. cholangiocytes), while enabling further hepatic receptor pathway activation (for example, PXR and CAR) in response to chemical exposure. 48 hours after plating, the culture medium was replaced with HepaRG Serum-Free Incudtion Media. Cells were exposed to each test chemical in duplicate and maintained in CO2 incubators for another 48 hours. Chemical plates were thawed to room temperature and 200x concentrations of treatment groups were prepared. 8-point conentration-reponse curves were made with the highest exposure at 100 uM, followed by half-log dilutions, all in 0.5% DMSO. Each test plate contained variouse controls, induction positive controls (1mM phenobarbital), cytotoxicity positive controls ([…] aflatoxin B1), vehicle controls (0.5% DMSO), and total lysis controls (0.5% DMSO). Cell morphology images were taken using an Essen IncuCyte FLR automated microscope, with six 96-well plates imaged in about 24 minutes. Images were captured and exported and JPEG files. Spent culture media was transfered to black-well plates for the LDH assay, and remaining media was sorted at -80 C for later use. Cells were treated with RLT buffer and frozen until shipped for gene expression analysis. Total RNA was isolated from the cell suspension in 75 uL of Buffer RLT (Qiagen, Germantown, MD 20874) by Quintiles/Expression Analysis (Durham, NC) using a custom isolation procedure. Total RNA from each plate well was transferred to a preamplification plate. Fluidigm's 96.96 Dynamic ArrayTM (Fluidigm, Amsterdam, the Netherlands) technology was used for gene expression analyses by quantitative reverse transcription polymerase chain reaction (qRT-PCR, performed by Quintiles/Expression Analysis, Durham, NC)89. Standard TaqManTM Assays (Applied Biosystems/ThermoFisher Scientific, Foster City, CA) were used to assess the expression of 93 genes selected based on their selectivity and sensitivity to important hepatic receptors known to be modulated by environmental chemicals; importance in human hepatocyte functionality; and hepatotoxicity. […]", "values": [{"smiles": "Cc1ccccc1O", "outcome": "inactive"}, {"smiles": "Nn1cnnc1", "outcome": "inactive"}, {"smiles": "CCOCCOC(C)=O", "outcome": "inactive"}, {"smiles": "CN(C)c1nc(=O)n(C2CCCCC2)c(=O)n1C", "outcome": "inactive"}, {"smiles": "CC(c1ccc(O)cc1)(c1ccc(O)cc1)c1ccc(O)cc1", "outcome": "inactive"}, {"smiles": "Clc1ccc(C(c2ccccc2Cl)C(Cl)(Cl)Cl)cc1", "note": "(stereo not given)", "AC50": "12 µM (active)"}, {"smiles": "NS(=O)(=O)C(F)(F)C(F)(F)C(F)(F)C(F)(F)C(F)(F)C(F)(F)C(F)(F)C(F)(F)F", "AC50": "75.5 µM (active)"}, {"smiles": "N#Cc1ccc(N(CC(N)=O)CC(F)(F)F)cc1C(F)(F)F", "outcome": "inactive"}, {"smiles": "CCOP(=S)(OCC)SCSC(C)(C)C", "outcome": "inactive"}, {"smiles": "Oc1ccc(Cl)cc1Cl", "outcome": "inactive"}, {"smiles": "Cc1ccccc1CO[C@@H]1C[C@@]2(C(C)C)CC[C@]1(C)O2", "AC50": "50 µM (active)"}, {"smiles": "CCOC(=O)C(O)(c1ccc(Cl)cc1)c1ccc(Cl)cc1", "outcome": "inactive"}, {"smiles": "O=S(=O)(O)C(F)(F)C(F)(F)C(F)(F)C(F)(F)F", "outcome": "inactive"}, {"smiles": "O=C(NC(=O)c1cc(F)c(F)cc1Cl)Nc1cc(F)ccc1N1CCC(C(=O)O)CC1", "outcome": "inactive"}, {"smiles": "O=C(O)C(F)(F)C(F)(F)C(F)(F)C(F)(F)C(F)(F)C(F)(F)C(F)(F)C(F)(F)C(F)(F)F", "outcome": "inactive"}, {"smiles": "C=CC(N)=O", "outcome": "inactive"}, {"smiles": "O=C(NC(=O)c1c(F)cccc1F)Nc1cc(Cl)c(OC(F)(F)C(F)F)c(Cl)c1", "outcome": "inactive"}, {"smiles": "CC(C)(c1ccccc1)c1ccc(O)cc1", "outcome": "inactive"}, {"smiles": "CCCCCCCCOC(=O)c1ccccc1C(=O)OCCCCCCCC", "outcome": "inactive"}, {"smiles": "C[C@]12CCC(=O)C=C1CC[C@@H]1[C@@H]2CC[C@@]2(C)[C@H]1CC[C@]2(C)O", "outcome": "inactive"}, {"smiles": "CCCN(CCC)N=O", "outcome": "inactive"}, {"smiles": "C=CC(=O)NCNC(=O)C=C", "outcome": "inactive"}, {"smiles": "O=NN(c1ccccc1)c1ccccc1", "outcome": "inactive"}, {"smiles": "Cc1cc2c3c(c1)C(c1ccccc1)=N[C@@H](NC(=O)c1ccncc1)C(=O)N3CC2", "AC50": "50 µM (active)"}, {"smiles": "Nc1ccc(-c2ccc(N)cc2)cc1", "outcome": "inactive"}, {"smiles": "CCC(C)(CC)c1cc(NC(=O)c2c(OC)cccc2OC)on1", "outcome": "inactive"}, {"smiles": "O=C(N[C@H]1CN2CCC1CC2)c1cc2ccoc2cn1", "outcome": "inactive"}, {"smiles": "c1cc2ccc3cccc4ccc(c1)c2c34", "outcome": "inactive"}, {"smiles": "Oc1c(Cl)c(Cl)c(Cl)c(Cl)c1Cl", "AC50": "6.34 µM (active)"}, {"smiles": "C1CC2OC2CC1C1CO1", "note": "(stereo not given)", "outcome": "inactive"}, {"smiles": "O=C(O)C(F)(F)C(F)(F)C(F)(F)C(F)(F)C(F)(F)F", "outcome": "inactive"}, {"smiles": "CCNc1nc(NC(C)C)nc(SC)n1", "outcome": "inactive"}, {"smiles": "COS(=O)(=O)OC", "outcome": "inactive"}, {"smiles": "ClC(Cl)=C(c1ccc(Cl)cc1)c1ccc(Cl)cc1", "outcome": "inactive"}, {"smiles": "CC(C)(O)C(=O)Nc1ccc([N+](=O)[O-])c(C(F)(F)F)c1", "outcome": "inactive"}, {"smiles": "CCCCCCOC(=O)c1ccccc1C(=O)OCCCCCC", "outcome": "inactive"}, {"smiles": "CO/C=C(/C(=O)OC)c1ccccc1COc1cccc(C(F)(F)F)n1", "outcome": "inactive"}, {"smiles": "C[C@]12CCC(=O)C=C1CC[C@@H]1[C@@H]2CC[C@]2(C)C(=O)CC[C@@H]12", "outcome": "inactive"}, {"smiles": "CCCCCCCCCc1ccc(O)cc1", "outcome": "inactive"}, {"smiles": "Cc1cc(O)ccc1Cl", "outcome": "inactive"}]}]}
